Results as given in ChEMBL document CHEMBL3433997, “St. Jude Leishmania screening dataset” (2016).

Legend:
Type in all cases: functional
[1] = target: Solute carrier family 2, facilitated glucose transporter member 1 (Homo sapiens) (UniProt P11166); assay: ST_JUDE_LEISH: Cytotoxicity at 2uM final concentration against transgenic Leishmania Mexicana promastigotes LmGLUT1 that are glucose transport deficient and complemented with the human glucose transporter GLUT1. Activity is measured by DNA content using SYBR green in vitro
Chain of Solute carrier family 2, facilitated glucose transporter member 1 (Homo sapiens) (P11166 whole entry): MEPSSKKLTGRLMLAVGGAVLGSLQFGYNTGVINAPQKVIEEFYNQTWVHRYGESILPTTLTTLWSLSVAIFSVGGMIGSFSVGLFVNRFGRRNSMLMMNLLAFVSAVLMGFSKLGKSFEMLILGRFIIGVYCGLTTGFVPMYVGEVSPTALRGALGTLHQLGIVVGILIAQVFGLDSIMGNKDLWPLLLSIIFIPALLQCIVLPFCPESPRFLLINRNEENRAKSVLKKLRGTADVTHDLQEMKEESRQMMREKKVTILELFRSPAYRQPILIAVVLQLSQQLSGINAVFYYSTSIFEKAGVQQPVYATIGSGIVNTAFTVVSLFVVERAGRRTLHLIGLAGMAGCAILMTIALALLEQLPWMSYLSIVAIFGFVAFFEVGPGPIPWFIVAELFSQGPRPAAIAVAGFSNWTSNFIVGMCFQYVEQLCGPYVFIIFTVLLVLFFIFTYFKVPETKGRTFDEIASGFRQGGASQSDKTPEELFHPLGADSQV

[2] = target: Hexose transporter 1 (Plasmodium falciparum) (UniProt O97467); assay: ST_JUDE_LEISH: Cytotoxicity at 2uM final concentration against transgenic Leishmania Mexicana promastigotes LmPfHT that are glucose transport deficient and complemented with the Plasmodium falciparum hexose transporter. Activity is measured by DNA content using SYBR green in vitro
[3] = target: Glucose transporter (Leishmania mexicana) (UniProt O61059); assay: ST_JUDE_LEISH: Cytotoxicity at 2uM final concentration against transgenic Leishmania Mexicana promastigotes LmGT2 that are glucose transport deficient and complemented with the L. Mexicana glucose transporter 2. Activity is measured by DNA content using SYBR green in vitro

Compound | inhibition [1] | inhibition [2] | inhibition [3]
Cc1cc(C2CCN(CCCCNC(=O)c3ccc(-c4ccc(C(F)(F)F)cc4)cc3)CC2)c(C)cc1OCC(N)=O | 0.54% | 1.14% | 0.73%
CCN(CC(C)O)C(=O)c1ccc(-c2ccc(-c3nc4cccc(C)c4[nH]3)cc2)cc1 (stereo not given) | 6.07% | -2.57% | 0.55%
COc1ccc(-c2ccc(NC(=O)c3ccc(F)cc3)cc2)cc1CN1CCCN(C)CC1 | 6.26% | 3.81% | 2.87%
CCn1c(SC)nnc1C1CCCN(CC(=O)Nc2nc3ccc(OC)cc3s2)C1 (stereo not given) | 4.48% | 3.27% | 0.77%
Cc1cccc2nc(-c3ccc(-c4ccc(CN5CCCC(O)C5)cc4)cc3)[nH]c12 (stereo not given) | 25.8% | 30.8% | 19.8%
Fc1ccc2[nH]c(-c3ccc(-c4ccc(CNCC5CCCO5)cc4)s3)nc2c1 (stereo not given) | 11.9% | 9.33% | 11%
N=C(/N=C(/NCCCCCCN/C(=N\C(=N)Nc1ccc(Cl)cc1)N1CCOCC1)N1CCOCC1)Nc1ccc(Cl)cc1 | 10.5% | 9.54% | 9.37%
Cn1c2c(c3ccccc31)CN(CCC1(c3ccc(Cl)c(Cl)c3)CN(C(=O)Cc3ccccc3)CCO1)CC2 (stereo not given) | 2.23% | 3.84% | -1.01%
CCn1c(-c2cc(C)on2)nc2cnc(Oc3ccc(C(=O)N4CC(=O)N(C)C4C(C)(C)C)cc3)cc21 (stereo not given) | -1.85% | 1.92% | 5.58%
CCNc1cc(C(=O)N[C@@H](Cc2ccccc2)[C@H](O)CNC2(CCC(C)C)CC2)cc(N2CCCCS2(=O)=O)c1 | -1.85% | -0.04% | -0.78%
CC(C)Cn1cc(C2CCN(CCN3CCC(CNC(=O)c4ccc(-c5ccc(C(F)(F)F)cc5)cc4)CC3)CC2)c2ccccc21 | 2.78% | 3.07% | 2.25%
Cc1[nH]c2ccc(O)cc2c1C1CCN(CCCCCNC(=O)/C=C/c2ccc(Cl)c(Cl)c2)CC1 | 0.59% | 0.7% | 0.96%
CC(=O)Nc1cccc(C(=O)Nc2ccc(-c3cccc(-c4nc5cc(F)ccc5[nH]4)c3)cc2)c1 | 4.65% | 4.15% | 5.47%
O=C(Nc1ccc(C(F)(F)F)cc1)c1ccc(S(=O)(=O)NC2CCN(CC3CCCCC3)CC2)cc1 | 1.19% | 0.54% | -1.52%
CNc1nc(N/N=C/c2cc3c(cc2[N+](=O)[O-])OCO3)nc(Nc2cccc(C(F)(F)F)c2)n1 | 6.24% | 5.94% | 2.16%
COc1cc(-c2ccc(-c3cnc(N)nc3OC)[nH]2)cc(OC)c1OC | 5.61% | 5.42% | 2.7%
Cc1ccc2nc(C)cc(N/N=C/c3ccccc3[N+](=O)[O-])c2c1 | 10.8% | 6.78% | 7.96%
Cc1cc(C)c(CON2C(=N)N=C(N)NC2(C)C)cc1C | -0.51% | -0.15% | -0.63%
Oc1ccc2[nH]cc(C3CCN(CCCCCCCCCN4CCC(c5c[nH]c6ccc(O)cc56)CC4)CC3)c2c1 | -1.57% | -1.31% | -1.9%
CCn1cc2c3c(cc(C(=O)N[C@@H](Cc4ccccc4)[C@H](O)CNCc4cccc(OC)c4)cc31)N(C)S(=O)(=O)CC2 | 1.89% | 3.02% | 2.18%
O=C(/C=C/c1cccc(Cl)c1)Nc1ccc2nc(CN3CCCC3)ccc2c1 | 3.42% | 5.45% | 3.23%
Cc1ccc(C2(C)CN(CCCOc3cccc(-c4ccc(C(=O)NC(C)C)cc4)c3)CCO2)cc1 (stereo not given) | 0.12% | 4.27% | 0.85%
CCOC(=O)/C(=N\OC(C)(C)C(=O)NCc1ccc(O)c(O)c1)c1csc(NC(c2ccccc2)(c2ccccc2)c2ccccc2)n1 | -2.31% | -1.09% | -1.17%
COc1ccc(CNCc2ccccc2)cc1-c1ccc(S(=O)(=O)NCCN2CCCC2)c(C)c1 | 3.15% | -0.54% | 2.34%
COc1ccccc1C1CCN(C2CCC(NC(=O)/C=C/c3cc(F)c(F)cc3F)CC2)CC1 (stereo not given) | 2.17% | 2.98% | 2.21%
Cc1ccccc1C1CCN(C2CCC(NC(=O)/C=C/c3ccccc3C(F)(F)F)CC2)CC1 (stereo not given) | 3.47% | -0.14% | 4.39%
N#CN1CC[C@@H](OC(=O)N[C@@H]2C[C@H]2c2ccccc2)C1 | 8.37% | 7.38% | 4.43%
CCn1c(-c2nonc2N)nc2c(Cl)ncc(O[C@H](CCN)c3ccccc3F)c21 | 58.6% | 48.5% | 20.2%
OC(CNCc1ccccc1OCc1ccccc1)c1cc(Br)cs1 (stereo not given) | 3.96% | 3.38% | 3.82%
CNS(=O)(=O)CCNCc1ccc(-c2ccc3ncnc(Nc4ccc(OCc5ccccc5)cc4)c3c2)o1 | 6.09% | 6.17% | 3.83%
